Article PMC11062922 (Nature Chemical Biology, 2023)
Like-named read-outs stand apart in the source and are kept apart here.

Experiments:
STK3 = conditions: read-out: apparent Kd, n = 1
STK4 = conditions: read-out: apparent Kd, n = 1
[1] = compound concentrations:100 nM and 1000 nM (sheet 'Lestaurtinib' of Supplementary Table 1),run:Lestaurtinib_02367_R1,Plate:MR003
[2] = compound concentrations:100 nM and 1000 nM (sheet 'Lestaurtinib' of Supplementary Table 1),run:Lestaurtinib_02367_R2,Plate:MR003
[3] = compound concentrations:100 nM and 1000 nM (sheet 'Lestaurtinib' of Supplementary Table 1),run:Lestaurtinib_02367_R3,Plate:MR003
[4] = compound concentrations:100 nM and 1000 nM (sheet 'Lestaurtinib' of Supplementary Table 1),run:Lestaurtinib_02381_R1,Plate:MR004
[5] = compound concentrations:100 nM and 1000 nM (sheet 'Lestaurtinib' of Supplementary Table 1),run:Lestaurtinib_02381_R2,Plate:MR004
[6] = compound concentrations:100 nM and 1000 nM (sheet 'Lestaurtinib' of Supplementary Table 1),run:Lestaurtinib_02407_R3,Plate:MR005
[7] = compound concentrations:100 nM and 1000 nM (sheet 'Lestaurtinib' of Supplementary Table 1),run:Lestaurtinib_02422_R1,Plate:MR006
[8] = compound concentrations:100 nM and 1000 nM (sheet 'Lestaurtinib' of Supplementary Table 1),run:Lestaurtinib_02422_R2,Plate:MR006
[9] = compound concentrations:100 nM and 1000 nM (sheet 'Lestaurtinib' of Supplementary Table 1),run:Lestaurtinib_02437_R1,Plate:MR007
[10] = compound concentrations:100 nM and 1000 nM (sheet 'Lestaurtinib' of Supplementary Table 1),run:Lestaurtinib_02437_R2,Plate:MR007
[11] = compound concentrations:100 nM and 1000 nM (sheet 'Lestaurtinib' of Supplementary Table 1),run:Lestaurtinib_02438_R1,Plate:MR008
[12] = compound concentrations:100 nM and 1000 nM (sheet 'Lestaurtinib' of Supplementary Table 1),run:Lestaurtinib_02443_R1,Plate:MR009
[13] = compound concentrations:100 nM and 1000 nM (sheet 'Lestaurtinib' of Supplementary Table 1),run:Lestaurtinib_02473_R2,Plate:MR010

Lestaurtinib
potency estimated from few doses (STK3; [1]): 39.1 nM
potency estimated from few doses (STK3; [2]): 37.3 nM
potency estimated from few doses (STK3; [3]): 42.9 nM
potency estimated from few doses (STK3; [4]): 32.9 nM
potency estimated from few doses (STK3; [5]): 38.2 nM
potency estimated from few doses (STK3; compound concentrations:100 nM and 1000 nM (sheet 'Lestaurtinib' of Supplementary Table 1),run:Lestaurtinib_02407_R1,Plate:MR005): 40 nM
potency estimated from few doses (STK3; compound concentrations:100 nM and 1000 nM (sheet 'Lestaurtinib' of Supplementary Table 1),run:Lestaurtinib_02407_R2,Plate:MR005): 29.8 nM
potency estimated from few doses (STK3; [6]): 30.1 nM
potency estimated from few doses (STK3; [7]): 51.1 nM
potency estimated from few doses (STK3; [8]): 62.7 nM
potency estimated from few doses (STK3; [9]): 38.1 nM
potency estimated from few doses (STK3; [10]): 50.7 nM
potency estimated from few doses (STK3; [11]): 29.8 nM
potency estimated from few doses (STK3; [12]): 41.6 nM
potency estimated from few doses (STK3; compound concentrations:100 nM and 1000 nM (sheet 'Lestaurtinib' of Supplementary Table 1),run:Lestaurtinib_02443_R2,Plate:MR009): 39.1 nM
potency estimated from few doses (STK3; compound concentrations:100 nM and 1000 nM (sheet 'Lestaurtinib' of Supplementary Table 1),run:Lestaurtinib_02473_R1,Plate:MR010): 47.3 nM
potency estimated from few doses (STK3; [13]): 42.2 nM
potency estimated from few doses (STK3; compound concentrations:100 nM and 1000 nM (sheet 'Lestaurtinib' of Supplementary Table 1),run:Lestaurtinib_02482_R1,Plate:MR011): 27.1 nM
potency estimated from few doses (STK3; compound concentrations:100 nM and 1000 nM (sheet 'Lestaurtinib' of Supplementary Table 1),run:Lestaurtinib_02482_R2,Plate:MR011): 44.7 nM
potency estimated from few doses (STK3; compound concentrations:100 nM and 1000 nM (sheet 'Lestaurtinib' of Supplementary Table 1),run:Lestaurtinib_02482_R3,Plate:MR011): 40.8 nM
potency estimated from few doses (STK3; compound concentrations:100 nM and 1000 nM (sheet 'Lestaurtinib' of Supplementary Table 1),run:Lestaurtinib_02487_R1,Plate:MR012): 28.6 nM
potency estimated from few doses (STK3; compound concentrations:100 nM and 1000 nM (sheet 'Lestaurtinib' of Supplementary Table 1),run:Lestaurtinib_02487_R3,Plate:MR012): 38.9 nM
potency estimated from few doses (STK3; compound concentrations:100 nM and 1000 nM (sheet 'Lestaurtinib' of Supplementary Table 1),run:Lestaurtinib_02496_R1,Plate:MR013): 45 nM
potency estimated from few doses (STK3; compound concentrations:100 nM and 1000 nM (sheet 'Lestaurtinib' of Supplementary Table 1),run:Lestaurtinib_02496_R3,Plate:MR013): 48.7 nM
potency estimated from few doses (STK3; compound concentrations:100 nM and 1000 nM (sheet 'Lestaurtinib' of Supplementary Table 1),run:Lestaurtinib_02566_R2,Plate:MR014): 41 nM
potency estimated from few doses (STK3; compound concentrations:100 nM and 1000 nM (sheet 'Lestaurtinib' of Supplementary Table 1),run:Lestaurtinib_02566_R3,Plate:MR014): 24.5 nM
potency estimated from few doses (STK3; compound concentrations:100 nM and 1000 nM (sheet 'Lestaurtinib' of Supplementary Table 1),run:Lestaurtinib_02572_R2,Plate:MR015): 50.4 nM
potency estimated from few doses (STK3; compound concentrations:100 nM and 1000 nM (sheet 'Lestaurtinib' of Supplementary Table 1),run:Lestaurtinib_02572_R3,Plate:MR015): 58.4 nM
potency estimated from few doses (STK3; compound concentrations:100 nM and 1000 nM (sheet 'Lestaurtinib' of Supplementary Table 1),run:Lestaurtinib_02577_R1,Plate:MR016): 36 nM
potency estimated from few doses (STK3; compound concentrations:100 nM and 1000 nM (sheet 'Lestaurtinib' of Supplementary Table 1),run:Lestaurtinib_02577_R2,Plate:MR016): 45 nM
potency estimated from few doses (STK3; compound concentrations:100 nM and 1000 nM (sheet 'Lestaurtinib' of Supplementary Table 1),run:Lestaurtinib_02584_R1,Plate:MR017): 38.6 nM
potency estimated from few doses (STK3; compound concentrations:100 nM and 1000 nM (sheet 'Lestaurtinib' of Supplementary Table 1),run:Lestaurtinib_02584_R3,Plate:MR017): 47.5 nM
potency estimated from few doses (STK3; compound concentrations:100 nM and 1000 nM (sheet 'Lestaurtinib' of Supplementary Table 1),run:Lestaurtinib_02601_R1,Plate:MR018): 59.1 nM
potency estimated from few doses (STK3; compound concentrations:100 nM and 1000 nM (sheet 'Lestaurtinib' of Supplementary Table 1),run:Lestaurtinib_02601_R2,Plate:MR018): 39.6 nM
potency estimated from few doses (STK3; compound concentrations:100 nM and 1000 nM (sheet 'Lestaurtinib' of Supplementary Table 1),run:Lestaurtinib_02606_R2,Plate:MR019): 46.2 nM
potency estimated from few doses (STK3; compound concentrations:100 nM and 1000 nM (sheet 'Lestaurtinib' of Supplementary Table 1),run:Lestaurtinib_02606_R3,Plate:MR019): 47.4 nM
potency estimated from few doses (STK3; compound concentrations:100 nM and 1000 nM (sheet 'Lestaurtinib' of Supplementary Table 1),run:Lestaurtinib_02624_R1,Plate:MR020): 53.2 nM
potency estimated from few doses (STK3; compound concentrations:100 nM and 1000 nM (sheet 'Lestaurtinib' of Supplementary Table 1),run:Lestaurtinib_02624_R2,Plate:MR020): 42.5 nM
potency estimated from few doses (STK3; compound concentrations:100 nM and 1000 nM (sheet 'Lestaurtinib' of Supplementary Table 1),run:Lestaurtinib_02624_R3,Plate:MR020): 40.4 nM
potency estimated from few doses (STK3; compound concentrations:100 nM and 1000 nM (sheet 'Lestaurtinib' of Supplementary Table 1),run:Lestaurtinib_02724_R1,Plate:MR021): 44.8 nM
potency estimated from few doses (STK3; compound concentrations:100 nM and 1000 nM (sheet 'Lestaurtinib' of Supplementary Table 1),run:Lestaurtinib_02724_R2,Plate:MR021): 42.8 nM
potency estimated from few doses (STK3; compound concentrations:100 nM and 1000 nM (sheet 'Lestaurtinib' of Supplementary Table 1),run:Lestaurtinib_02724_R3,Plate:MR021): 38.4 nM
potency estimated from few doses (STK3; compound concentrations:100 nM and 1000 nM (sheet 'Lestaurtinib' of Supplementary Table 1),run:Lestaurtinib_02748_R1,Plate:MR024): 35.8 nM
potency estimated from few doses (STK3; compound concentrations:100 nM and 1000 nM (sheet 'Lestaurtinib' of Supplementary Table 1),run:Lestaurtinib_02748_R3,Plate:MR024): 40.1 nM
potency estimated from few doses (STK3; compound concentrations:100 nM and 1000 nM (sheet 'Lestaurtinib' of Supplementary Table 1),run:Lestaurtinib_02765_R1,Plate:MR026): 38.6 nM
potency estimated from few doses (STK3; compound concentrations:100 nM and 1000 nM (sheet 'Lestaurtinib' of Supplementary Table 1),run:Lestaurtinib_02765_R2,Plate:MR026): 37.7 nM
potency estimated from few doses (STK3; compound concentrations:100 nM and 1000 nM (sheet 'Lestaurtinib' of Supplementary Table 1),run:Lestaurtinib_02766_R3,Plate:MR027): 42.9 nM
potency estimated from few doses (STK3; compound concentrations:100 nM and 1000 nM (sheet 'Lestaurtinib' of Supplementary Table 1),run:Lestaurtinib_02768_R1,Plate:MR028): 31.9 nM
potency estimated from few doses (STK3; compound concentrations:100 nM and 1000 nM (sheet 'Lestaurtinib' of Supplementary Table 1),run:Lestaurtinib_02768_R3,Plate:MR028): 40.1 nM
potency estimated from few doses (STK3; compound concentrations:100 nM and 1000 nM (sheet 'Lestaurtinib' of Supplementary Table 1),run:Lestaurtinib_02795_R1,Plate:MR022): 43.4 nM
potency estimated from few doses (STK3; compound concentrations:100 nM and 1000 nM (sheet 'Lestaurtinib' of Supplementary Table 1),run:Lestaurtinib_02795_R2,Plate:MR022): 27.8 nM
potency estimated from few doses (STK3; compound concentrations:100 nM and 1000 nM (sheet 'Lestaurtinib' of Supplementary Table 1),run:Lestaurtinib_02795_R3,Plate:MR022): 141 nM
potency estimated from few doses (STK3; compound concentrations:100 nM and 1000 nM (sheet 'Lestaurtinib' of Supplementary Table 1),run:Lestaurtinib_02802_R1,Plate:MR029): 22.4 nM
potency estimated from few doses (STK3; compound concentrations:100 nM and 1000 nM (sheet 'Lestaurtinib' of Supplementary Table 1),run:Lestaurtinib_02802_R3,Plate:MR029): 47.8 nM
potency estimated from few doses (STK3; compound concentrations:100 nM and 1000 nM (sheet 'Lestaurtinib' of Supplementary Table 1),run:Lestaurtinib_02896_R1,Plate:MR030): 38.8 nM
potency estimated from few doses (STK3; compound concentrations:100 nM and 1000 nM (sheet 'Lestaurtinib' of Supplementary Table 1),run:Lestaurtinib_02896_R2,Plate:MR030): 37.2 nM
potency estimated from few doses (STK3; compound concentrations:100 nM and 1000 nM (sheet 'Lestaurtinib' of Supplementary Table 1),run:Lestaurtinib_02896_R3,Plate:MR030): 37.9 nM
potency estimated from few doses (STK3; compound concentrations:100 nM and 1000 nM (sheet 'Lestaurtinib' of Supplementary Table 1),run:Lestaurtinib_03172_R1,Plate:MR031): 35 nM
potency estimated from few doses (STK3; compound concentrations:100 nM and 1000 nM (sheet 'Lestaurtinib' of Supplementary Table 1),run:Lestaurtinib_03172_R3,Plate:MR031): 39.7 nM
potency estimated from few doses (STK3; compound concentrations:100 nM and 1000 nM (sheet 'Lestaurtinib' of Supplementary Table 1),run:Lestaurtinib_03252_R2,Plate:MR032): 48.1 nM
potency estimated from few doses (STK3; compound concentrations:100 nM and 1000 nM (sheet 'Lestaurtinib' of Supplementary Table 1),run:Lestaurtinib_03260_R3,Plate:MR033): 36.6 nM
potency estimated from few doses (STK4; compound concentrations:100 nM and 1000 nM (sheet 'Lestaurtinib' of Supplementary Table 1),run:Lestaurtinib_02339_R1,Plate:MR001): 42 nM
potency estimated from few doses (STK4; compound concentrations:100 nM and 1000 nM (sheet 'Lestaurtinib' of Supplementary Table 1),run:Lestaurtinib_02339_R2,Plate:MR001): 40.1 nM
potency estimated from few doses (STK4; compound concentrations:100 nM and 1000 nM (sheet 'Lestaurtinib' of Supplementary Table 1),run:Lestaurtinib_02339_R3,Plate:MR001): 27.7 nM
potency estimated from few doses (STK4; compound concentrations:100 nM and 1000 nM (sheet 'Lestaurtinib' of Supplementary Table 1),run:Lestaurtinib_02364_R1,Plate:MR002): 35.9 nM
potency estimated from few doses (STK4; compound concentrations:100 nM and 1000 nM (sheet 'Lestaurtinib' of Supplementary Table 1),run:Lestaurtinib_02364_R2,Plate:MR002): 43 nM
potency estimated from few doses (STK4; compound concentrations:100 nM and 1000 nM (sheet 'Lestaurtinib' of Supplementary Table 1),run:Lestaurtinib_02364_R3,Plate:MR002): 43.2 nM
potency estimated from few doses (STK4; [1]): 35.7 nM
potency estimated from few doses (STK4; [2]): 35 nM
potency estimated from few doses (STK4; [3]): 39.1 nM
potency estimated from few doses (STK4; [4]): 35.8 nM
potency estimated from few doses (STK4; [5]): 36.2 nM
potency estimated from few doses (STK4; [6]): 33 nM
potency estimated from few doses (STK4; [7]): 44.8 nM
potency estimated from few doses (STK4; [8]): 50.1 nM
potency estimated from few doses (STK4; compound concentrations:100 nM and 1000 nM (sheet 'Lestaurtinib' of Supplementary Table 1),run:Lestaurtinib_02422_R3,Plate:MR006): 45.3 nM
potency estimated from few doses (STK4; [9]): 42 nM
potency estimated from few doses (STK4; [10]): 41.6 nM
potency estimated from few doses (STK4; compound concentrations:100 nM and 1000 nM (sheet 'Lestaurtinib' of Supplementary Table 1),run:Lestaurtinib_02437_R3,Plate:MR007): 4.01 nM
potency estimated from few doses (STK4; [11]): 36.6 nM
potency estimated from few doses (STK4; compound concentrations:100 nM and 1000 nM (sheet 'Lestaurtinib' of Supplementary Table 1),run:Lestaurtinib_02438_R3,Plate:MR008): 38.2 nM
potency estimated from few doses (STK4; [12]): 38.6 nM
potency estimated from few doses (STK4; compound concentrations:100 nM and 1000 nM (sheet 'Lestaurtinib' of Supplementary Table 1),run:Lestaurtinib_02443_R3,Plate:MR009): 36.6 nM
potency estimated from few doses (STK4; [13]): 44.6 nM
potency estimated from few doses (STK4; compound concentrations:100 nM and 1000 nM (sheet 'Lestaurtinib' of Supplementary Table 1),run:Lestaurtinib_02473_R3,Plate:MR010): 37.7 nM
